Hits are enriched below; roughly 12% of the tested compounds scored in any of these assays.
FMDV antiviral = antivirals against foot and mouth disease virus; FMDV antiviral cell-based qHTS; Potency, µM (highest dose often 57.9 µM), for the others: top-dose activity change, negative = inhibition, hits mostly inhibitors; hit rate 1.2% among 410,000; calls by dose curve; tested in HEK293T cells; also: read-out not given here; potency is read from the fitted curve at half-maximal effect; % is scaled to controls: 0 for no effect and ±100 for the full control effect; nearly all actives have a fitted effect of over 45% in size
Shiga inhibitor = Shiga toxin inhibition; AID 2315; Vero cells, Shiga toxin protein synthesis inhibition reporter; hit rate 9.2% among 290,000; inhibition, % at 38.7 µM; in the data active = inhibition mostly above about 28%, no sharp cut-off; inactive = mostly below about 43%; also: 0% is about no effect
Sm TGR inh = S. mansoni TGR enzyme inhibition; Q962Y6; hit rate 3% among 360,000; Potency, µM (titrated, usually from 114 µM), inactives show top-dose activity change, negative = inhibition, most hits filed as inhibitors; purified TGR, DTNB reduction, TNB absorbance 405 nm; AID 485364; active = well fitted inhibition curve with a large enough effect; inconclusive = small, poorly fitted or top-dose-only effect; inactive = no such curve, though single readings can be large or run the other way; also: potency is read from the fitted curve at half-maximal effect; % is scaled to controls: 0 for no effect and ±100 for the full control effect; nearly all actives have a fitted effect of over 60% in size
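Kinetic colorimetric format: TGR-catalysed, NADPH-driven DTNB reduction monitored via TNB absorbance. Enzyme dispensed at 20 nM; compound exposure 15 min at room temperature before reaction start.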
CHX counter = counter-screen for Shiga toxin inhibitors: cycloheximide protein synthesis inhibition; AID 2314; hit rate 12% among 300,000; cell reporter, cycloheximide protein synthesis inhibition counterscreen; max response, %; in the data active = max response mostly above about 13%, no sharp cut-off; inactive = mostly below about 14%; also: read at 38.3 µM for the half of the compounds with a filed dose; 0% is about no effect
Numbers without * were called inactive; ? = inconclusive; . = no result given; ! = not confirmed by another sample.

SMILES	FMDV antiviral	Shiga inhibitor	Sm TGR inh	CHX counter
Nc1nccnc1C(=O)N/N=C/c1ccco1	57%	93*	?	63*
O=C(Nc1ccc2c(c1)OCO2)c1noc2c1CCCC2	-11%	53*	-4%	33*
Cc1ccc(S(=O)(=O)N2CCN(C(=O)CC(C)C)CC2)cc1	-1%	81*	-4%	32*
O=C(Nc1ccc(NC(=O)c2ccco2)nc1)c1cccnc1	-7%	54*	-18%	21
NC[C@@H]1O[C@H](C23CC4CC(CC(C4)C2)C3)Cc2c1ccc(O)c2O	40µM*!	14	7.9µM*	-5
O=[N+]([O-])c1cccc(NC(=S)N2CCCC2)c1	0%	-5	-25%	2
COc1cccc(NC(=O)Cn2c(=O)n(CCc3ccccc3)c(=O)c3c4c(sc32)CN(C(C)=O)CC4)c1	-5%	.	0%	.
O=C(C1CC(c2cccc(Br)c2)=NO1)N1CCc2ccccc2C1 (stereo not given)	25%	21	9%	18*
O=[N+]([O-])c1cccc(/C=N/Nc2ccccn2)c1	31%	65*	1%	16
CCOc1ccc(/C=C2/Sc3ccc(C(=O)N4CCN(C(=O)c5ccco5)CC4)cc3N(C)C2=O)cc1OC	.	-6	0%	0
O=C(c1ccc2c(c1)CCCC2)N1CCN(c2nc3c(F)cccc3s2)CC1	-8%	.	5%	.
Cc1ccc(NC(=O)Nc2cccs2)cc1	50%	64*	-30%	28*
COc1cc(=O)n2c(c1C(=O)NC(C)c1ccco1)CCN(Cc1ccccc1Cl)CC2 (stereo not given)	-6%	.	.	.
COc1ccc(CCNC(=O)NCc2noc3ccc(C)cc23)c(OC)c1	-8%	.	-8%	.
Cc1ccc(C)c(NC(=O)C(Sc2ncnc3ccccc23)c2ccccc2)c1 (stereo not given)	-13%	-3	-11%	5
Cc1ccc2nc(COc3ccccc3NC(=O)C(C)(C)C)cc(=O)n2c1	-20%	.	5%	.
COc1ccccc1NC(=O)c1c(-c2ccc(C)cc2)nnc2ccccc12	25%	.	-9%	.
CC(=O)Nc1ccc(C(=O)Cn2nnc3ccccc3c2=O)cc1	0%	50*	-23%	13*
COc1cccc(CN2CCC(n3cc(C(=O)NC4CCCC4)nn3)CC2)c1O	-17%	.	.	.
COc1ccc(C(=O)NC2=Nc3ccccc3N=C(C)C2c2ccccc2)cc1 (stereo not given)	40%	190*	-6%	44*
COc1ccc(S(=O)(=O)Nc2cc(-c3cn4cccc(C)c4n3)ccc2C)cc1C	27%	.	-2%	.
Nc1ccc(C(=O)O)c(O)c1	0%	40	3.5µM*!	1
O=C(CSc1nc2ccccc2s1)NCCOc1ccc(Cl)cc1	-13%	17	0%	-2
Cc1cc(C)nc(N/N=C/c2c[nH]c3ccccc23)n1	8%	50	4%	20*
O=C(CSc1nc(=O)n(Cc2ccncc2)c2c1CCC2)Nc1ccccc1	-13%	.	8%	.
SMILES	FMDV antiviral	Shiga inhibitor	Sm TGR inh	CHX counter
CCCc1cc(C(=O)Nc2c(C)nn(Cc3c(Cl)cccc3Cl)c2C)no1	-15%	.	9%	.
CC(C)n1cnc2cc(NCc3ccco3)ccc21	23%	72*	0%	41*
COc1ccc(-n2nnc(-c3nc(-c4ccc5c(c4)OCO5)no3)c2C)cc1Cl	-11%	.	13%	.
O=C(Nc1cccc(S(=O)(=O)Nc2ccccc2Cl)c1)c1ccc(Cl)nc1	28µM*	-3	10%	1
CC(C)c1nn2c(=O)cc(COC(=O)c3cccs3)nc2s1	11%	.	2%	.
c1ccc(CSc2n[nH]c(-c3ccco3)n2)cc1	0%	81*	-22%	20*
CCOC(=O)c1ccccc1NC(=O)N1CCn2c(C)ccc2C1CC (stereo not given)	?	-12	7.1µM*	-3
CCc1cccc(-n2nnc(-c3nc(-c4cccs4)no3)c2N)c1	42%	.	1%	.
CN(C(=O)CC1C(=O)NCCN1CC(c1ccccc1)c1ccccc1)C(C1CC1)C1CC1 (stereo not given)	-9%	9	45µM*	-2
CN(CC(=O)Nc1ccc(Cl)cc1F)S(=O)(=O)c1ccc2c(c1)n(C)c(=O)c(=O)n2C	-11%	.	-7%	.
O=C(Nc1ccc(Br)cc1F)c1cc(S(=O)(=O)NC2CCCC2)ccc1F	30%	.	21%	.
CCOC(=O)c1cnn(-c2nc(-c3ccc(C)cc3)cs2)c1C(F)(F)F	7%	14	8%	-1
c1ccc(C2=NN(c3ccccc3)CC2)cc1	57%	114*	5µM*	61*
c1ccc(Cc2ccc(OCCN3CCOCC3)cc2)cc1	5%	55*	6%	21*
Cc1csc2nc(CSc3nc4ccccc4o3)cn12	24%	71*	-9%	53*
COc1ccc(Nc2cc(C)nc(N)n2)cc1	27%	37*	5%	20*
O=C(O)c1ccc(CSc2nnc(-c3ccccc3Br)o2)cc1	-3%	-7	8%	-1
COc1ccc(CCC(=O)Nc2ccc(C)c(S(=O)(=O)N(C)C)c2)cc1OC	10µM*	-6	-11%	-2
Cc1ccc(Cl)cc1Nc1nc(-c2cccnc2)cs1	1%	.	-13%	17*
Cc1[nH]cnc1C(=O)N/N=C/c1ccc([N+](=O)[O-])s1	-1%	55*	-32%	24*
O=C(O)c1ccc(N/N=C/c2cccc(C(F)(F)F)c2)cc1	39%	84*	-7%	55*
O=C(NCCc1ccccc1)c1ccc(-c2ccc(F)cc2)o1	27%	37	.	14
CC1CCN(C(=O)CSCC(=O)Nc2nc(-c3cccs3)cs2)CC1	-16%	45*	-2%	10*
CCC(C)C(N)C(=O)NC(CC(N)=O)C(=O)NC(CC(C)C)C(=O)NC(CCCCN)C(=O)NC(C)C(=O)NC(CC(C)C)C(=O)NC(C)C(=O)NC(C)C(=O)NC(CC(C)C)C(=O)NC(C)C(=O)NC(CCCCN)C(=O)NC(CCCCN)C(=O)NC(C(=O)NC(CC(C)C)C(N)=O)C(C)CC (stereo not given)	.	-16	.	-9
Cc1noc(C)c1-c1ccc2ncnc(NCc3ccc(Br)cc3)c2c1	.	28	.	27
SMILES	FMDV antiviral	Shiga inhibitor	Sm TGR inh	CHX counter
Cc1noc2ncnc(NCc3ccc(Cl)cc3)c12	?	.	-4%	.
CCC(C)Nc1nc(Cl)nc(NCCOc2ccccc2)n1 (stereo not given)	-4%	31	-22%	33*
CCOC(=O)c1ccc(N2C(=O)c3n[nH]c(-c4ccco4)c3C2c2ccccc2OC)cc1 (stereo not given)	22µM*	.	-3%	.
Cc1ccc(-c2noc(C3CCCN(C(=O)c4cccc(F)c4)C3)n2)cc1 (stereo not given)	1%	19	-4%	22*
CCCc1nnc(SCc2cc(=O)c3c(C)cc(C)cc3[nH]2)n1C	9%	.	-2%	.
O=C(COC(=O)CNC(=O)c1ccccc1)Nc1nc(-c2ccccc2)cs1	60%	40	-1%	25*
COCc1ccc(O)c2ncccc12	-29%	-8	-33%	26*
CSc1nc(-c2ccco2)nn1C(=O)c1ccccc1	-19%	8	16µM*	25

Assay outcomes from PubChem BioAssay.
